# In PubChem BioAssay (NCI):
# About 83,000 compounds went through this panel and 20% of them were active in at least one assay; those are over-represented in the sample as a whole.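 How to read the values: 0–100, growth inhibition (40 = 60% inhibited); 0, no net growth; -100 to 0, cell death (-40 = 40% of starting cells died; -100 = all dead).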 Calls of active or inactive are those of the source. Rule for the calls: active = growth percent below 10; inactive = the rest.
# Experiments:
# Experiment in all cases: NCI-60 one-dose screen, 48 h (100 = growth as untreated, 0 = no growth, -100 = all killed)
# Conditions in all cases: 10 µM unless noted
# HCT-15 colon = tested on: HCT-15 colon
# HT29 colon = tested on: HT29 colon
# SNB-75 CNS = tested on: SNB-75 CNS
# SNB-19 CNS = tested on: SNB-19 CNS
# U251 CNS = tested on: U251 CNS
# SK-MEL-5 melanoma = tested on: SK-MEL-5 melanoma
# UACC-62 melanoma = tested on: UACC-62 melanoma
# LOX IMVI melanoma = tested on: LOX IMVI melanoma
# SK-MEL-28 melanoma = tested on: SK-MEL-28 melanoma
SMILES,growth (HCT-15 colon),growth (HT29 colon),growth (SNB-75 CNS),growth (SNB-19 CNS),growth (U251 CNS),growth (SK-MEL-5 melanoma),growth (UACC-62 melanoma),growth (LOX IMVI melanoma),growth (SK-MEL-28 melanoma)
Cc1nn(-c2ccc(F)cc2)c2ncnc(Nc3ccc(NC(=O)Nc4ccc(Cl)c(C(F)(F)F)c4)cc3)c12,11.2% (inactive),37.9% (inactive),32.4% (inactive),23.7% (inactive),19.5% (inactive),61.1% (inactive),11% (inactive),34.8% (inactive),17.8% (inactive)
COc1cc(/C=C/C(=O)c2cccnc2Nc2ccc(F)cc2)cc(OC)c1OC,22.2% (inactive),12.5% (inactive),22.4% (inactive),61.6% (inactive),24.1% (inactive),53.7% (inactive),49.9% (inactive),8.97% (active),–
OC(COc1cccc2ccccc12)CN1CCN(c2ccccc2Cl)CC1 (stereo unspecified),99% (inactive),85.7% (inactive),86.7% (inactive),83.4% (inactive),97.8% (inactive),90.7% (inactive),93.9% (inactive),92.6% (inactive),112% (inactive)
CCCc1cc(=O)n2c(C(=O)Nc3cccc(C(=O)OCC)c3)c(C(=O)Nc3ccc(F)cc3)sc2n1,66.4% [30 µM] (inactive),67.5% [30 µM] (inactive),25.6% [30 µM] (inactive),43.8% [30 µM] (inactive),13.2% [30 µM] (inactive),66.6% [30 µM] (inactive),104% [30 µM] (inactive),46.8% [30 µM] (inactive),88.3% [30 µM] (inactive)
COCCNc1ccc2c3c(cccc13)C(=O)N(CCN(C)C)C2=O,20% (inactive),10.4% (inactive),47.7% (inactive),22.4% (inactive),28.1% (inactive),-33.5% (active),3.48% (active),2.86% (active),–
C#CCOc1ccc2ncnc(Nc3cccc(CNC(=O)C=C)c3)c2c1,104% [8.25 µM] (inactive),108% [8.25 µM] (inactive),88.6% [8.25 µM] (inactive),98.1% [8.25 µM] (inactive),94.6% [8.25 µM] (inactive),96% [8.25 µM] (inactive),99.6% [8.25 µM] (inactive),97.3% [8.25 µM] (inactive),97.5% [8.25 µM] (inactive)
O=C1C=CC(=O)N1c1ccc2c(c1)Cc1cc(F)ccc1-2,97.1% (inactive),95% (inactive),75.8% (inactive),90.7% (inactive),88.9% (inactive),98.1% (inactive),91.6% (inactive),104% (inactive),–
O=[N+]([O-])c1cnc(N2CCN(CC3CC3)CC2)nc1N1CCN(CC2CC2)CC1,96% (inactive),87% (inactive),81% (inactive),100% (inactive),98.4% (inactive),99.5% (inactive),110% (inactive),99.6% (inactive),91.3% (inactive)
COc1ccc(Nc2c3c4c(cccc4[nH]c2=O)C(=O)c2ccccc2-3)cc1,-4.37% (active),-32.1% (active),0.39% (active),25.8% (inactive),3.3% (active),-42.3% (active),38.3% (inactive),23.9% (inactive),71.1% (inactive)
C#Cc1cccc(NC(=O)c2ccccc2NC(=O)CCl)c1,68.7% [8.25 µM] (inactive),86.1% [8.25 µM] (inactive),70.5% [8.25 µM] (inactive),74.2% [8.25 µM] (inactive),74.6% [8.25 µM] (inactive),87.7% [8.25 µM] (inactive),85.1% [8.25 µM] (inactive),91.4% [8.25 µM] (inactive),102% [8.25 µM] (inactive)
COc1ccc(-n2nc(C)c3c(Nc4ccc(NC(=O)Nc5cc(C(F)(F)F)ccc5F)cc4)ncnc32)cc1,8.66% (active),1.92% (active),25.8% (inactive),34.8% (inactive),12.9% (inactive),46% (inactive),19.6% (inactive),-90.5% (active),48.6% (inactive)
O=c1nc2oc3ccc4ccccc4c3cc-2s1,32.4% (inactive),15.2% (inactive),-16.1% (active),31.9% (inactive),12.5% (inactive),10.8% (inactive),37.6% (inactive),33.5% (inactive),–
COc1ccc(S(=O)(=O)N2CCN(C)CC2)cc1NC(=O)c1[nH]c(C)c2c1CCCCC2=O,62.4% (inactive),28.9% (inactive),17.4% (inactive),66.5% (inactive),68% (inactive),43.7% (inactive),25.6% (inactive),29.6% (inactive),72% (inactive)
Cn1cc(-c2nonc2-c2cn(C)c3ccc(F)cc23)c2cc(F)ccc21,30.8% (inactive),12.3% (inactive),53.8% (inactive),60.1% (inactive),45.2% (inactive),51.4% (inactive),50.6% (inactive),57.9% (inactive),69% (inactive)
Cn1ncc2c(=O)nc3c(-c4ccccc4)n[nH]n3c21,104% (inactive),103% (inactive),96.3% (inactive),99.1% (inactive),110% (inactive),110% (inactive),96.7% (inactive),115% (inactive),–
C#CCOc1ccc2ncnc(N3CCN(C(=O)CCl)CC3)c2c1,58.8% [8.25 µM] (inactive),71.7% [8.25 µM] (inactive),101% [8.25 µM] (inactive),95.9% [8.25 µM] (inactive),91.2% [8.25 µM] (inactive),57.7% [8.25 µM] (inactive),68.2% [8.25 µM] (inactive),47.4% [8.25 µM] (inactive),98.4% [8.25 µM] (inactive)
O=C1CSC(=S)N1CCc1ccc(O)cc1,59.3% (inactive),107% (inactive),71.3% (inactive),93% (inactive),100% (inactive),97.1% (inactive),87.5% (inactive),77.1% (inactive),101% (inactive)
NC(=O)c1cc(Cl)ccc1NC(=O)/C=C/c1ccccc1,27.3% (inactive),8.83% (active),0.0967% (active),26.7% (inactive),29.8% (inactive),5.23% (active),47.7% (inactive),53.3% (inactive),–
Nc1ccc(-c2cc3c(Nc4ccc(Oc5cccc(C(F)(F)F)c5)c(Cl)c4)ncnc3s2)cc1,44.6% (inactive),64% (inactive),78.1% (inactive),89.8% (inactive),79% (inactive),70.9% (inactive),81.9% (inactive),50.1% (inactive),83.1% (inactive)
Cc1cn2c(/C=C3/C(=O)Nc4c3ccc3ccccc43)c(C(F)(F)F)nc2s1,27% (inactive),0.295% (active),-6.4% (active),36.3% (inactive),17.5% (inactive),24.7% (inactive),31.6% (inactive),33.6% (inactive),58.4% (inactive)
O=C(Nc1ccccc1Cl)c1ccc(NC2=C(Cl)C(=O)N(C3CCCCC3)C2=O)cc1,46.5% [30 µM] (inactive),37.4% [30 µM] (inactive),38.8% [30 µM] (inactive),62.1% [30 µM] (inactive),34.1% [30 µM] (inactive),54.4% [30 µM] (inactive),66.2% [30 µM] (inactive),23.7% [30 µM] (inactive),56.1% [30 µM] (inactive)
NC(N)=N/N=C(/c1ccccc1)c1ccc(F)cc1,10.3% (inactive),-1.2% (active),18% (inactive),26.8% (inactive),4.79% (active),-18.7% (active),4.05% (active),18.6% (inactive),35.1% (inactive)
CCOC(=O)n1cc(-c2nonc2-c2cn(C)c3ncccc23)c2ccccc21,60.2% (inactive),79.5% (inactive),61.6% (inactive),89.3% (inactive),83.2% (inactive),77.3% (inactive),64.6% (inactive),84.3% (inactive),–
O=C1/C(=C/N2N=C(c3ccc4ccccc4c3)CC2c2ccccc2O)SC(=S)N1c1cccnc1 (stereo unspecified),12.4% (inactive),10.7% (inactive),-4.45% (active),40.1% (inactive),16.1% (inactive),64% (inactive),66.2% (inactive),27.5% (inactive),78.6% (inactive)
CC(=O)OCCC/C(=C/c1cc2ccccc2c2ccccc12)[N+](=O)[O-],-81.8% (active),-44.7% (active),-93.6% (active),-91.1% (active),-95.4% (active),-100% (active),-90.2% (active),-70.6% (active),–
COc1ccc(S(=O)(=O)N2CC3(COC3)C2)cc1NC(=O)c1[nH]c(C)c2c1CCCCC2=O,70.1% (inactive),19.2% (inactive),19.4% (inactive),54.9% (inactive),62.8% (inactive),46.5% (inactive),23.4% (inactive),17.3% (inactive),73.7% (inactive)
CCOc1nc(-c2ccccc2)cc2c(O)c(C(=O)N/N=C/c3ccc(O)cc3O)[nH]c(=O)c12,23.9% (inactive),48.3% (inactive),59.6% (inactive),43.2% (inactive),21.2% (inactive),21.9% (inactive),9.73% (active),-0.51% (active),60% (inactive)
Cc1cc(C)nc(SC2=C(Nc3cccc(Cl)c3C)C(=O)N(Cc3ccccc3)C2=O)n1,51.6% [30 µM] (inactive),30.2% [30 µM] (inactive),50.5% [30 µM] (inactive),71.9% [30 µM] (inactive),49.4% [30 µM] (inactive),64.3% [30 µM] (inactive),56.2% [30 µM] (inactive),59% [30 µM] (inactive),–
COc1ccc(-n2nc(C)c3c(Nc4ccc(NC(=O)Nc5c(Cl)cccc5Cl)cc4)ncnc32)cc1,72.2% (inactive),31.4% (inactive),55.9% (inactive),79.4% (inactive),63.3% (inactive),5.92% (active),46.7% (inactive),39.1% (inactive),–
